ChEMBL document CHEMBL3988442, “University of Dundee, Small-Polar-MMV Screening Library” (2021)
For some assays here: Results with a measured potency or affinity are listed apart.

Experiments:
Parameters in all cases: scale not given: direction of the effect not stated beside the values
[1] = target: Protein translocase subunit SecA (Escherichia coli (strain K12)) (UniProt P10408); experiment: Assay to Identify E. coli SecA ATPase Inhibitors; format: functional; conditions: 30 µM
[2] = target: T1, Ubiquitin-activating enzyme e1, putative (Leishmania donovani (strain BPK282A1)) (UniProt E9BSI1); experiment: Leishmania donovani Ubiquitin Activating Enzyme (LdE1); format: functional; conditions: 30 µM
T1 sequence (whole entry): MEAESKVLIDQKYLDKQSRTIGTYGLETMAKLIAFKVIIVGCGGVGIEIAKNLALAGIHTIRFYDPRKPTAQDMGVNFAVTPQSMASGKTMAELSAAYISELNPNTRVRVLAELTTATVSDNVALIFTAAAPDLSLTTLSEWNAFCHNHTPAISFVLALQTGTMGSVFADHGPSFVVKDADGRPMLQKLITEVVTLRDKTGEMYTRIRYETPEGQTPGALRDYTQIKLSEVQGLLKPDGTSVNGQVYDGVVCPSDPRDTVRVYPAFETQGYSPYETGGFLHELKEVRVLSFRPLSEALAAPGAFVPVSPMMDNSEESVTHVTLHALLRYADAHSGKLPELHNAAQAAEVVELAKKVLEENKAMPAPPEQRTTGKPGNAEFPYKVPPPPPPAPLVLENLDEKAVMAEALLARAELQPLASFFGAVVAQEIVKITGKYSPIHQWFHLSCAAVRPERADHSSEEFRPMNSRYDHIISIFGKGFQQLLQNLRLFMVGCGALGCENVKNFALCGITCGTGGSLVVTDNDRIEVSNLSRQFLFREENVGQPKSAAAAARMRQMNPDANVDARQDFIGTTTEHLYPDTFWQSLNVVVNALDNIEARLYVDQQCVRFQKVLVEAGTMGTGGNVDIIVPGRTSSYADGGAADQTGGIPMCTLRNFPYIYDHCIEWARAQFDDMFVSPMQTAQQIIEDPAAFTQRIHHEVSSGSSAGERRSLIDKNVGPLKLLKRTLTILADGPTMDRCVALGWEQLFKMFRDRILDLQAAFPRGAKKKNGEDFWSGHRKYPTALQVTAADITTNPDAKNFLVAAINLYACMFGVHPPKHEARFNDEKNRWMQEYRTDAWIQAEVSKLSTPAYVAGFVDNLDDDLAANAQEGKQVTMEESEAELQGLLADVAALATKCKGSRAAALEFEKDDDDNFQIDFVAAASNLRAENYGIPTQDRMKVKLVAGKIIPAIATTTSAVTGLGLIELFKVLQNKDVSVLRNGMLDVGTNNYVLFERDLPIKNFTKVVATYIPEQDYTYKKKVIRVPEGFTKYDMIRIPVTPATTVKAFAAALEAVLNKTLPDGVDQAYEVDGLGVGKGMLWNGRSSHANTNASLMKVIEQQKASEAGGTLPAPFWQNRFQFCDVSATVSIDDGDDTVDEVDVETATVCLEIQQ

[3] = target: AMP-activated protein kinase, AMPK (Homo sapiens) (UniProt P54646+O43741+P54619+Q9UGJ0+Q9Y478+Q13131+Q9UGI9); experiment: AMP-dependent Kinase enzyme assay. An in vitro enzyme assay that detects ADP turnover that is directly proportional to AMPK activity. This uses naive AMPK that is activated during the assay with MK-8722; format: functional; conditions: 30 µM
[4] = target: Sialic acid-binding Ig-like lectin 9 (Homo sapiens) (UniProt Q9Y336); experiment: Hs-Siglec9 ALPHAscreen SOP 20170721; conditions: 10 µM
Trypanosoma cruzi = experiment: Trypanosoma cruzi phosphomannomutase and mannose-1-phosphate guanylyltransferase assay; format: functional; conditions: 10 µM
[5] = target: T2, Arginase-2, mitochondrial (Homo sapiens) (UniProt P78540); experiment: in vitro enzyme assay to detect the production of urea directly proportional to the activity of Arginase II; format: functional; conditions: 33.3 µM; further: in the data most compounds retested in dose-response had high values
T2 sequence (whole entry): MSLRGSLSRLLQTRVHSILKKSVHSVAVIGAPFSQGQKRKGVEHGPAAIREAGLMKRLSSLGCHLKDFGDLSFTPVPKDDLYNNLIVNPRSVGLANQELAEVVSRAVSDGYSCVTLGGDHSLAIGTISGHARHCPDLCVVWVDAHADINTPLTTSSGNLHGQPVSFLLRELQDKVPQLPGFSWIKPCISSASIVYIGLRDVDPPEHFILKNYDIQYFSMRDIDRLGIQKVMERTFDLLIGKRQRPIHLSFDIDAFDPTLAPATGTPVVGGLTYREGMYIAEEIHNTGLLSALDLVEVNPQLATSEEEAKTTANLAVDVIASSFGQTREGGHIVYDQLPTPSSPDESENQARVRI

[6] = target: T3, Proteasome subunit beta (Trypanosoma cruzi) (UniProt O96673); experiment: Trypanosoma cruzi proteasome chymotrypsin-like activity (TcProtChymo) assay.; further: in the data most compounds retested in dose-response had high values; format: functional; conditions: 9.37 µM
T3 sequence (whole entry): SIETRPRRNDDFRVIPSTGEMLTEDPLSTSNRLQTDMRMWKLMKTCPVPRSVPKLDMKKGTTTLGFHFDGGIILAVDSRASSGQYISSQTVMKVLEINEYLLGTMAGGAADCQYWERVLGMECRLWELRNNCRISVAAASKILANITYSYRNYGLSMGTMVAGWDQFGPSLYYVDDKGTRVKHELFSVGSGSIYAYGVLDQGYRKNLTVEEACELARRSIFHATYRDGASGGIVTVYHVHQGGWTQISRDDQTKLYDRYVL

Homo sapiens = species: Homo sapiens; experiment: To identify inhibition of the IFN signalling (Jak-Stat) pathway via expression of an eGFP reporter gene under the control of an IFN-stimulated response element (ISRE) containing MxA promoter.; format: functional; conditions: 30 µM
[7] = target: T4, Tyrosyl-tRNA synthetase, putative (Trypanosoma cruzi (strain CL Brener)) (UniProt Q4DSP6); experiment: Trypanosoma cruzi tyrosyl tRNA synthetase (TcYRS) _High Tyrosine SOP; format: functional; conditions: 30 µM; further: in the data most compounds retested in dose-response had high values
T4 sequence (whole entry): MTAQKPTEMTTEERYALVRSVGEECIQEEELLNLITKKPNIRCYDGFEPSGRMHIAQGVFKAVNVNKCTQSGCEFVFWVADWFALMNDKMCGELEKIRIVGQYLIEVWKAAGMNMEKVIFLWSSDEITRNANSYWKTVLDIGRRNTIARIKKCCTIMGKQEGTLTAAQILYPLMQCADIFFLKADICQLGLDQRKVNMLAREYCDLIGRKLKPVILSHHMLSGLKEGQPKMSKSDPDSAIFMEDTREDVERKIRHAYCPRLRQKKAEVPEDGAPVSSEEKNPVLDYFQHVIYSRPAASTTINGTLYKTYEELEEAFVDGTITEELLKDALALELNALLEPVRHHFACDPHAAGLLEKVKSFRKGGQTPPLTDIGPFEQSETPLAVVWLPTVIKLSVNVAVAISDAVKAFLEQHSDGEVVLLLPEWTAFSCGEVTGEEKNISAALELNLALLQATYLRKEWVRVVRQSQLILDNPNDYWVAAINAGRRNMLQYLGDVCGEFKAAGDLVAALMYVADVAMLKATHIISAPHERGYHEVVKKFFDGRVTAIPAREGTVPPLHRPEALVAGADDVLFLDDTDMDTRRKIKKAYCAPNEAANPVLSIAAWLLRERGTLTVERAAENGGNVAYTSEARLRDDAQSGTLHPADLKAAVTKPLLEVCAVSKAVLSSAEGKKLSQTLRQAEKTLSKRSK

[8] = target: T4, Tyrosyl-tRNA synthetase, putative (Trypanosoma cruzi (strain CL Brener)); experiment: Trypanosoma cruzi tyrosyl tRNA synthetase (TcYRS) SOP; format: functional; conditions: 30 µM
[9] = target: Chromo domain-containing protein 1 (Saccharomyces cerevisiae (strain ATCC 204508 / S288c) (Baker's yeast)) (UniProt P32657); experiment: ScCHD-1 Enzyme Inhibition Assay; format: functional; conditions: 30 µM; further: in the data most compounds retested in dose-response had high values
Chain of Chromo domain-containing protein 1 (Saccharomyces cerevisiae (strain ATCC 204508 / S288c) (Baker's yeast)) (P32657 whole entry, the tested form may be a part): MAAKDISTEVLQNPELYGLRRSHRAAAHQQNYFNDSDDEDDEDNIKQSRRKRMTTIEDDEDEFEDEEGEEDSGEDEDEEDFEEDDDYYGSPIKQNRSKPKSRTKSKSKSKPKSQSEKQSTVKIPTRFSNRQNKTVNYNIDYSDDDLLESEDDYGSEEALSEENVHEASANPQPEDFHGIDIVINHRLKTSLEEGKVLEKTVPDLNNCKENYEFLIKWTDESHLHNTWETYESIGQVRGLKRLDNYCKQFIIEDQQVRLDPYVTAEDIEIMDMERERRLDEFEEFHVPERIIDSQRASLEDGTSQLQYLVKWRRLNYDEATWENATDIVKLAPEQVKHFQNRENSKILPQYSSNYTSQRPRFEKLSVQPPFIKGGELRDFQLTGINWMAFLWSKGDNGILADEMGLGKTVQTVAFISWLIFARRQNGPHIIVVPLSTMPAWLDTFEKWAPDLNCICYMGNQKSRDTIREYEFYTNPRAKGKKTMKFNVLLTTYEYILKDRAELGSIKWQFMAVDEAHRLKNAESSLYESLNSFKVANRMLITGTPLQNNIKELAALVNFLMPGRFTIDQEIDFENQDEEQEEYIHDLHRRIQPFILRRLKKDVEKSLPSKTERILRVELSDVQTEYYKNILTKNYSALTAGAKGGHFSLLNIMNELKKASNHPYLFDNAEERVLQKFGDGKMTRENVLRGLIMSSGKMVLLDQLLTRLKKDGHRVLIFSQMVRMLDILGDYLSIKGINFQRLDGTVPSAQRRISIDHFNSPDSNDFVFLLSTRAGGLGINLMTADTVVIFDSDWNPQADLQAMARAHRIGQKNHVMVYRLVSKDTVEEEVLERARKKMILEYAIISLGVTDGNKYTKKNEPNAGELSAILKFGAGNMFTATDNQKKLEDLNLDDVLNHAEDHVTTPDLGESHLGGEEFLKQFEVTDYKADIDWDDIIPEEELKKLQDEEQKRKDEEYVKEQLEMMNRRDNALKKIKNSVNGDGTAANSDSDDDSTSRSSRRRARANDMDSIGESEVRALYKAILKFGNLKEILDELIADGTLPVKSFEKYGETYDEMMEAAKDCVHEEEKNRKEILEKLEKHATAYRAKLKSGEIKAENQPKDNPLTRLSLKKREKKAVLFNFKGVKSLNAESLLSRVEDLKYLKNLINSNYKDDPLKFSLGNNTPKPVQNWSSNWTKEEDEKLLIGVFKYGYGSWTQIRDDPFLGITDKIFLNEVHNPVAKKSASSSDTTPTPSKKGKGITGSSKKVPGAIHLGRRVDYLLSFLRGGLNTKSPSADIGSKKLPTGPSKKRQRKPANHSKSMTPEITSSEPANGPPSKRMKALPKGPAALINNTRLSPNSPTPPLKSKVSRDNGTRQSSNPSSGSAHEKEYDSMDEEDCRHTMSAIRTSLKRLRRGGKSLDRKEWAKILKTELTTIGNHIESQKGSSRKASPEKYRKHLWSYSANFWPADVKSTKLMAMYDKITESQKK

Chain of Sialic acid-binding Ig-like lectin 9 (Homo sapiens) (Q9Y336 whole entry): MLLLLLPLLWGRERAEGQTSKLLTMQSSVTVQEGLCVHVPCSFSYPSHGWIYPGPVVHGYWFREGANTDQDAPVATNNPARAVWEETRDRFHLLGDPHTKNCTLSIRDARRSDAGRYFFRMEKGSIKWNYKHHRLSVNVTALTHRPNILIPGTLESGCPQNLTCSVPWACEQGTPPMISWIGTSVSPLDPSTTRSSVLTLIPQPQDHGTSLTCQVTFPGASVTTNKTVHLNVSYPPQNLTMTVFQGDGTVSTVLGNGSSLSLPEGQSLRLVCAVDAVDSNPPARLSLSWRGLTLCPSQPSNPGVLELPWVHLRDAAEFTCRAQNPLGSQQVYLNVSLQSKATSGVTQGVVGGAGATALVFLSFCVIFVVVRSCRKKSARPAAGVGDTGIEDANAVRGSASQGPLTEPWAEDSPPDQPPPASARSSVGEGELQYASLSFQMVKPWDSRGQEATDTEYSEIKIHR
Chain of Protein translocase subunit SecA (Escherichia coli (strain K12)) (P10408 whole entry): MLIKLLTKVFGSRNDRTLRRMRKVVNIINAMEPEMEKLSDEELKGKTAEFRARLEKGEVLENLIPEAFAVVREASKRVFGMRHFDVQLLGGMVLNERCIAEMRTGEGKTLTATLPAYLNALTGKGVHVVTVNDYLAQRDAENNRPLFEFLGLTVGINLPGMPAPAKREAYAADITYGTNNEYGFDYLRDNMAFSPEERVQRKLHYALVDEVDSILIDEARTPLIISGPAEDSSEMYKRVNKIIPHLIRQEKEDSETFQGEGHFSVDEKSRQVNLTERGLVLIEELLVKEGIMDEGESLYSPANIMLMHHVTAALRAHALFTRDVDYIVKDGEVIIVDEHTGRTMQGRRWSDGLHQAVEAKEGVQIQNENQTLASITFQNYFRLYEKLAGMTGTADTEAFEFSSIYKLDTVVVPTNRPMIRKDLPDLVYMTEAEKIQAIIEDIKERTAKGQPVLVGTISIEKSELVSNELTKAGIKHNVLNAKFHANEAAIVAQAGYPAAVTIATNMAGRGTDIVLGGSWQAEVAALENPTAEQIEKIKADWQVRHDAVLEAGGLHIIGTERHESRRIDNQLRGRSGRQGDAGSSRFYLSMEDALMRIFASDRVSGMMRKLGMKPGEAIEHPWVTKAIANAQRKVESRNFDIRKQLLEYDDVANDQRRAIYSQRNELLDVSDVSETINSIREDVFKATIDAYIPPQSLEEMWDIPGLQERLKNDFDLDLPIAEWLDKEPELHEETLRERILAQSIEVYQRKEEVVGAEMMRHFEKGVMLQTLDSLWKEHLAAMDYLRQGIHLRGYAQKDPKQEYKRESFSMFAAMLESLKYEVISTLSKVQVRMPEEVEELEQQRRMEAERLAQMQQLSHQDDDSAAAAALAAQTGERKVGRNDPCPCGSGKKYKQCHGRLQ

Row | SMILES | Percent Effect [1] [%] | Percent Effect [2] [%] | Percent Effect [3] [%] | Percent Effect [4] [%] | Percent Effect (Trypanosoma cruzi) [%] | Percent Effect [5] [%] | Percent Effect [6] [%] | Percent Effect (Homo sapiens) [%] | Percent Effect [7] [%] | Percent Effect [8] [%] | Percent Effect [9] [%]
1 | CCN(C(c1cccnc1)c1ccc2c(c1)CCO2)S(C)(=O)=O (configuration not stated) | -3.35 | 5.48 | -1.35 | 6.82 | 6.75 | -6.79 | 3.17 | 4.95 | 1.04 | 8.64 | -2.4
2 | CN(Cc1nc(N)c2ccccc2n1)CC1CCCN1c1cccnn1 (configuration not stated) | -6.24 | 5.2 | 2.23 | -2.05 | 11.8 | -2.32 | 13.2 | -8.77 | 6.67 | 18.8 | -22.9
3 | CCn1c(N)nc2cc(C(=O)NCCc3sccc3C)cnc21 | -4.71 | -2.74 | 1.2 | 24.5 | 5.29 | -2.73 | 28.6 | 8.68 | 3.23 | 20 | -6.44
4 | CCS(=O)(=O)N1CCC(c2nnc(CN3CCOCC3)n2C)CC1 | -3.22 | 18.7 | -2.94 | 20 | 3.8 | 5.73 | 14.5 | 3.52 | 9.29 | 21 | -5.76
5 | CCCc1noc(CCC(=O)N2CCCC2c2noc(C3CC3)n2)n1 (configuration not stated) | -5.01 | 10.1 | 1.8 | 21.9 | -0.85 | 1.52 | -1.56 | 12 | 1.48 | 1.27 | -2.93
6 | CC(C)NC(=O)COc1nc(C(C)(C)C)no1 | -4.03 | 13.5 | -3.54 | 27.8 | 5.21 | 0.952 | 4.31 | -3.96 | -0.529 | 4.88 | -3.56
7 | Cc1noc([C@@H]2CC[C@@H]3[C@@H](CCN3S(=O)(=O)C3CC3)O2)n1 | 0.234 | 8.11 | 10.7 | -3.31 | -4.3 | 3.33 | 17.2 | 4.51 | 5.94 | 11 | 6.55
8 | N#Cc1ccc(NCCNc2ccc(C(F)(F)F)cn2)nc1 | -2.89 | 7.89 | 4.53 | 10.9 | 3.01 | -1.53 | 10.7 | 104 | 8.33 | 24.4 | 2.5
9 | OC1(Cn2ccc3ncccc32)CCN(Cc2ccccn2)CC1 | -3.91 | 6.76 | 8.71 | -8.37 | -10.3 | -5.34 | 13.7 | 34.1 | -3.23 | -9.09 | -14.5
10 | O=C(Nc1nncs1)NC1CCc2ccccc21 (configuration not stated) | 0.119 | 5.48 | 1.57 | 3.21 | -6.94 | -3.19 | 8.13 | 40.4 | 6.25 | 16.1 | -1.82
11 | CCn1cnnc1C1CCN(C(=O)c2ccc(C(=O)OC)s2)CC1 | -6.84 | 10.4 | 4.62 | 9.21 | -4.87 | -0.356 | 7.43 | -6.83 | 4.85 | 12.2 | -5.74
12 | Cc1cc(-c2nnn(CCC(N)=O)n2)ccc1F | -3.96 | 13.7 | -6.12 | 8.1 | 5.75 | -2.79 | 15.3 | 11.3 | 8.33 | 13.6 | -2.17
13 | OC(COCc1ccccc1Cl)CN1CC(n2cccn2)C1 (configuration not stated) | 1.1 | -15.8 | 3.43 | -0.349 | -1.5 | 6.9 | 14.5 | 9.39 | 4.41 | 0 | -9.18
14 | Cc1cc(CN2CCN(CC(O)C(C)(C)C)CC2)no1 (configuration not stated) | 0.683 | 15.2 | -2.9 | 10.4 | 4.63 | 1.52 | 4.83 | 14.7 | 5.42 | 16.5 | -5.62
15 | CC(O)CN1CCN(C(=O)c2cc3ccccc3c(=O)[nH]2)CC1 (configuration not stated) | -0.781 | -5.26 | 5.31 | -2.11 | -3.41 | -10.7 | 13.1 | -6.84 | 0 | 2.6 | 12.2
16 | O=C(c1cscn1)N1C[C@@H]2C[C@@H](c3nnc(C4CC4)o3)O[C@@H]2C1 | 1.55 | 7.79 | 2.51 | -3.79 | -10.2 | 22.6 | 10.4 | 7.19 | -1.06 | 6.41 | -7.72
17 | CC(C)CN1CCN(Cc2nc3ccccc3[nH]2)[C@H]2CS(=O)(=O)C[C@H]21 | -0.363 | 10.8 | 1.86 | -1.7 | -6.35 | 2.73 | 5.41 | 0.0398 | 14 | 23.5 | -6.24
18 | CN(CC(=O)NC1(C#N)CCCC1)C1CCCN(c2cccnn2)C1 (configuration not stated) | -3.01 | 7.89 | -63.6 | 7.82 | 8.12 | 2.16 | 11.6 | -30.1 | 6.4 | 18.5 | -6.35
19 | Cc1nonc1C(=O)N1CCCC(c2ncncc2-c2ccncc2)C1 (configuration not stated) | -5.71 | 8 | 11.1 | 2.77 | -0.591 | 0.699 | 3.08 | -1.27 | 5.32 | 8.97 | -4.88
20 | Cc1cnn(CCNCc2ccc(OCC(N)=O)cc2)c1 | -7.27 | 5.33 | -3.69 | 3.41 | 3.8 | 5.21 | 4.36 | -9.67 | 3.83 | 8.64 | -7.44
21 | CS(=O)(=O)NCCC(=O)NC1CCc2nccn2C1 (configuration not stated) | 2.27 | 2.67 | -6.45 | 1.64 | -7.5 | 2.08 | 19.7 | 11.5 | 4.92 | 11.1 | -5.26
22 | O=C(Cn1ccnc1)N1C[C@@H]2CC[C@H](Oc3ccccc3)[C@@H]2C1 | -4.17 | 9.46 | 7.42 | -4.28 | 2.77 | -1.16 | 16.2 | 12.3 | 3.23 | 11.7 | -11.8
